Legend:
Experiment in all cases: DAPPL (digital affinity profiling via proximity ligation, sequencing); 10 mM Tris-HCl pH 7.5, 50 mM NaCl, 1 mM DTT, 4% glycerol, room temperature, 30 min; GST-TFs on glutathione beads, 16-mer random dsDNA library, 0.1% formaldehyde crosslink after washing; high values mean tight binding
Settings in all cases: protein: recombinant; tags: N-terminal GST; dsDNA, one strand shown
EHF = target: T1, EHF (Homo sapiens, UniProt Q9NZC4 1-300)
T1 sequence: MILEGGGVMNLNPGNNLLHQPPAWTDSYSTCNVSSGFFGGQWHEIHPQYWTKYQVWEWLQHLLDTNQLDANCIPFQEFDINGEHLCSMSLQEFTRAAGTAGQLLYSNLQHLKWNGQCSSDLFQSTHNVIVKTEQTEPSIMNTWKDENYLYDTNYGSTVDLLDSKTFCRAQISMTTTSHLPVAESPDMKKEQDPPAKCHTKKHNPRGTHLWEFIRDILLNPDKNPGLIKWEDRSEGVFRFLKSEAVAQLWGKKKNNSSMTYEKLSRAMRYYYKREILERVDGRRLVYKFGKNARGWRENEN
Outline: (§1)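 A tag-only sample was pooled with DNA-barcoded human transcription factors that had been expressed in yeast as GST fusions and captured on glutathione beads. The pools were incubated for 30 min at room temperature with 200 nmole of a random double-stranded 16-mer DNA library in Tris/NaCl/DTT/glycerol buffer, then washed, crosslinked with 0.1% formaldehyde, proximity-ligated (BsaI/T4 ligase, 1 h, 37 °C), PCR-amplified and sequenced on an Illumina NextSeq500. Binding signal is each hexamer's read frequency for a factor divided by its frequency for the tag-only sample.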

ERF = target: T2, ERF (Homo sapiens, UniProt P50548 1-548)
T2 sequence: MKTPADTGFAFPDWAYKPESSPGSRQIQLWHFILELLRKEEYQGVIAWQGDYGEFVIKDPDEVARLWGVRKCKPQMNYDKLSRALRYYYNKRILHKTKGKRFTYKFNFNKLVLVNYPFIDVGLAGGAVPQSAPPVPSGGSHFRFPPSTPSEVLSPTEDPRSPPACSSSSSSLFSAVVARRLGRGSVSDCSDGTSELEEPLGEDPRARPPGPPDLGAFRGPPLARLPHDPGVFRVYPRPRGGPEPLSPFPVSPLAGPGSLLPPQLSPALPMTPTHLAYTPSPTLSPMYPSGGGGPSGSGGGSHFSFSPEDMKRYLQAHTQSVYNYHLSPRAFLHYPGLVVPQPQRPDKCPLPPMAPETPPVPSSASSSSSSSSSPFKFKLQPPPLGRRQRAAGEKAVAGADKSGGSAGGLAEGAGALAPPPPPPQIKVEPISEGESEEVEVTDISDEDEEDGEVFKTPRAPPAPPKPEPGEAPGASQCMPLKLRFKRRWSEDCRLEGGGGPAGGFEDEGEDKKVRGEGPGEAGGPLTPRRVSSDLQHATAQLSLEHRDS
Outline: as §1

SPI1 = SPI1 (Homo sapiens, UniProt P17947 1-270)
Outline: as §1

ETV3L = target: T3, ETV3L (Homo sapiens, UniProt Q6ZN32 1-361)
T3 sequence: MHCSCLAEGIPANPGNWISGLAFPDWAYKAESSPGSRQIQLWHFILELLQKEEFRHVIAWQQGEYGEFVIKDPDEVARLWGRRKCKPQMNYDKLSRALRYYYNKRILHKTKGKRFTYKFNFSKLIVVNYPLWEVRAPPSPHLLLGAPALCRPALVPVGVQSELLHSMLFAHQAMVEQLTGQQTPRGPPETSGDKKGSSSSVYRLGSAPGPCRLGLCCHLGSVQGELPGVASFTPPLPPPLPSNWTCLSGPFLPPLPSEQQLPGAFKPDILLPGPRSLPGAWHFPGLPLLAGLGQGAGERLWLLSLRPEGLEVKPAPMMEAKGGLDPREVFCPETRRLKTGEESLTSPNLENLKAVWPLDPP
Outline: as §1

ETS2 = target: T4, ETS2 (Homo sapiens, UniProt P15036 1-469)
T4 sequence: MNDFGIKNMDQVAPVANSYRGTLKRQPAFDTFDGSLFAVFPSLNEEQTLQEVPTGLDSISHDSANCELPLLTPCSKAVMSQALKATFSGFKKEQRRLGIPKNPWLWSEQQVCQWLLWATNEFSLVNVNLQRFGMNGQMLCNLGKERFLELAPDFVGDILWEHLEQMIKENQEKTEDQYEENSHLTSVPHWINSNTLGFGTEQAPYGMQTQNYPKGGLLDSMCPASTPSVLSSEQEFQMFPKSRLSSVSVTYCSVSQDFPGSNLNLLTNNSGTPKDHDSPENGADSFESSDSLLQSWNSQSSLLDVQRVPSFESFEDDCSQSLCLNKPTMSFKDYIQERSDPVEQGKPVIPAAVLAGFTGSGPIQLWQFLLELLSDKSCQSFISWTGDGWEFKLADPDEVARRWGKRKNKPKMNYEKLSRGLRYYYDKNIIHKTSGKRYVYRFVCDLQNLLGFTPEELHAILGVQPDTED
Outline: as §1

SPDEF = target: T5, SPDEF (Homo sapiens, UniProt O95238 1-335)
T5 sequence: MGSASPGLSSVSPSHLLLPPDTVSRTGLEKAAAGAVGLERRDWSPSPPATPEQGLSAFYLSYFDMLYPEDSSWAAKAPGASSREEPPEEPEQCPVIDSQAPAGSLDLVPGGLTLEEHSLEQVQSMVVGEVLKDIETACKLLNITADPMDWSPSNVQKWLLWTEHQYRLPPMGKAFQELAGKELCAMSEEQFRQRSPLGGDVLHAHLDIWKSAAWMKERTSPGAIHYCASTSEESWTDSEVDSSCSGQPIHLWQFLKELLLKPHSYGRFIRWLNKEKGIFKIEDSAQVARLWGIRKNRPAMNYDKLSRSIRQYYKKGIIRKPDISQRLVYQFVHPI
Outline: as §1

ERG = target: T6, ERG (Homo sapiens, UniProt P11308 1-479)
T6 sequence: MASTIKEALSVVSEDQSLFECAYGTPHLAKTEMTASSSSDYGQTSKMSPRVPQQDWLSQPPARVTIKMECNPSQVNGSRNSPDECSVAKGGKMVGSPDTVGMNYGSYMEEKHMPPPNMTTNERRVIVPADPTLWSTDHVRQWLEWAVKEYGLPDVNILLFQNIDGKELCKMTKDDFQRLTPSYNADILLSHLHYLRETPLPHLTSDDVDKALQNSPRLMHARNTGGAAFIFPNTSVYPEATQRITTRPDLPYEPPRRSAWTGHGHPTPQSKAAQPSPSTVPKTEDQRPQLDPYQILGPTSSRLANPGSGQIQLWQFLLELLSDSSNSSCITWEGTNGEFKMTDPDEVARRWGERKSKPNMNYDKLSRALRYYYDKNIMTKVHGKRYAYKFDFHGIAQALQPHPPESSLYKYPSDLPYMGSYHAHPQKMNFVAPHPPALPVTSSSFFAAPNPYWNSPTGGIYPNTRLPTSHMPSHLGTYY
Outline: as §1

SPIB = SPIB (Homo sapiens, UniProt Q01892 1-262)
Outline: as §1

ETV7 = target: T7, ETV7 (Homo sapiens, UniProt Q9Y603 1-341)
T7 sequence: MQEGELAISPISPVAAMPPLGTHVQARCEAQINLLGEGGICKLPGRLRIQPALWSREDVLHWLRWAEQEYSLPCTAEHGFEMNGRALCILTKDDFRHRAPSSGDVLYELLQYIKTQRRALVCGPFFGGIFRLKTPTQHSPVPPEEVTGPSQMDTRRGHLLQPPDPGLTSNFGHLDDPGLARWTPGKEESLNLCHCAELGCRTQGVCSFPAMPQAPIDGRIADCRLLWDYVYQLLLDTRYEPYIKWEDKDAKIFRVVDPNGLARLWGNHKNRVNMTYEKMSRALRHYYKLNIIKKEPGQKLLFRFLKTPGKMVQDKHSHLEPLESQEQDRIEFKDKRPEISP
Outline: as §1

ETV3 = target: T8, ETV3 (Homo sapiens, UniProt P41162-2 1-143)
T8 sequence: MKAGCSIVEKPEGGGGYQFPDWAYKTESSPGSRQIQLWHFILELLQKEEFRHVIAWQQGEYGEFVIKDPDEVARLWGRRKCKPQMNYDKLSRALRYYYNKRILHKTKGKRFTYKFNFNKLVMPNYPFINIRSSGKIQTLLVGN
Outline: as §1

GABPA = target: T9, GABPA (Homo sapiens, UniProt Q06546 1-454)
T9 sequence: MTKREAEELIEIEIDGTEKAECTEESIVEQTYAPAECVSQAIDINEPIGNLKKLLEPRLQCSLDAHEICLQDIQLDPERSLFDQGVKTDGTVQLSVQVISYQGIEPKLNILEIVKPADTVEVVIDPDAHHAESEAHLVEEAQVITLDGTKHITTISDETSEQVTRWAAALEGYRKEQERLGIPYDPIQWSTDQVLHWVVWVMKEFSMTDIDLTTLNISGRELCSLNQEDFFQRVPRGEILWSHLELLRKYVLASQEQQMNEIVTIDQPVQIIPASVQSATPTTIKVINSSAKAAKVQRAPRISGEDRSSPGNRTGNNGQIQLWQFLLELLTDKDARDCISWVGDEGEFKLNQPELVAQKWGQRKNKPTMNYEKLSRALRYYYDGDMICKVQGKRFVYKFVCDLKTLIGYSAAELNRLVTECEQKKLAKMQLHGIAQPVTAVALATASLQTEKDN
Outline: as §1

FEV = target: T10, FEV (Homo sapiens, UniProt Q99581 1-238)
T10 sequence: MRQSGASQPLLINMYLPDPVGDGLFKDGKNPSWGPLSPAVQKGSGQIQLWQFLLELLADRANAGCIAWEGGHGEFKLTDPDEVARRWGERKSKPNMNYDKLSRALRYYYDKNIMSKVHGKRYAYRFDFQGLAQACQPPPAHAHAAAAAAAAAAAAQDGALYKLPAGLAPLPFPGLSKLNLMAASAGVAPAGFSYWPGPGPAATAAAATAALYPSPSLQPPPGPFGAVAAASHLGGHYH
Outline: as §1

ETV1 = ETV1 (Homo sapiens, UniProt P50549 1-477)
Outline: as §1

ELF5 = target: T11, ELF5 (Homo sapiens, UniProt Q9UKW6-2 1-255)
T11 sequence: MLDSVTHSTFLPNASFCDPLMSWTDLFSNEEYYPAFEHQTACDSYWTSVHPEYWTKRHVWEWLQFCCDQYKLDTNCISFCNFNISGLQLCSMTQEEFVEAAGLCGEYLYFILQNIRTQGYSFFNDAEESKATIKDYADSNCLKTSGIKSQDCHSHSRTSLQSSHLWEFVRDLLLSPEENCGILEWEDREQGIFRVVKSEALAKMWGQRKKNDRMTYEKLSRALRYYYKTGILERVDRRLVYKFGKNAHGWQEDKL
Outline: as §1

ETV6 = ETV6 (Homo sapiens, UniProt P41212 1-452)
Outline: as §1

Chain of SPIB (Q01892 whole entry): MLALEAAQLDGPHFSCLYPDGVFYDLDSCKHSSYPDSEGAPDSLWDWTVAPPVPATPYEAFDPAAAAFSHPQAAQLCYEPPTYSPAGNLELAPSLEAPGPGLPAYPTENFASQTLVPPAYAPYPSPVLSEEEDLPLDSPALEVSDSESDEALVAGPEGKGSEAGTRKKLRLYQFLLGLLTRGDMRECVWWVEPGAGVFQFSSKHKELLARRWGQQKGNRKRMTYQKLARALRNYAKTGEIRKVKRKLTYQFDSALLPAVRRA
Chain of ETV6 (P41212 whole entry): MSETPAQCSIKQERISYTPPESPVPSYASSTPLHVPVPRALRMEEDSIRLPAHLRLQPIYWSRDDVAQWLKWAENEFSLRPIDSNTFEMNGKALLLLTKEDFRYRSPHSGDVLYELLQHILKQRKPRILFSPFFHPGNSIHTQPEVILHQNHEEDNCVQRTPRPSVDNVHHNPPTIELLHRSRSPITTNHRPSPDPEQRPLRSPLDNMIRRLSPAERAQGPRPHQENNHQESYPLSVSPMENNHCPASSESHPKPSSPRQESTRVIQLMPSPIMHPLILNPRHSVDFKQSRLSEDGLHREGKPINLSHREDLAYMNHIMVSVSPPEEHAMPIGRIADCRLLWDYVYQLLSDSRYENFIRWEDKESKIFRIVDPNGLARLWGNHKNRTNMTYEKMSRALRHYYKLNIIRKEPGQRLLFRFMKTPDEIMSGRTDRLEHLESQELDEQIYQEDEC
Chain of ETV1 (P50549 whole entry): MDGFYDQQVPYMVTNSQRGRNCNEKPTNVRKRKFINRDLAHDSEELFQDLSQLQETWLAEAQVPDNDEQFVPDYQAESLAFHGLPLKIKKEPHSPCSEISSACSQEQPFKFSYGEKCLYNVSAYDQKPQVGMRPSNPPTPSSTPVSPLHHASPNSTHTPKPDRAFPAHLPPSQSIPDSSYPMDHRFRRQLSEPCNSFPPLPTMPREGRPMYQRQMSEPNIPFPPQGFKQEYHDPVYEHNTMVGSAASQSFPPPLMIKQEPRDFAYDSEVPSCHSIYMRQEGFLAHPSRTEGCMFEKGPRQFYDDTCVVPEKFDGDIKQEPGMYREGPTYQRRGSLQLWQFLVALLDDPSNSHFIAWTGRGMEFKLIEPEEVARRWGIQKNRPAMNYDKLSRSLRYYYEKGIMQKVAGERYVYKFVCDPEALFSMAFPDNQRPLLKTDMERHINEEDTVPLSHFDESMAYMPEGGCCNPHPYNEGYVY

Sequence: GCTGTC
- binding signal (EHF): 1 fold enrichment (6-mer frequency, TF over GST control)
- binding signal (ERF): 1.03 fold enrichment (6-mer frequency, TF over GST control)

Sequence: AGTTCA
- binding signal (SPI1): 1.01 fold enrichment (6-mer frequency, TF over GST control)
- binding signal (ETV3L): 1.04 fold enrichment (6-mer frequency, TF over GST control)
- binding signal (ETS2): 1 fold enrichment (6-mer frequency, TF over GST control)

Sequence: GACACC
- binding signal (ETV3L): 1.01 fold enrichment (6-mer frequency, TF over GST control)

Sequence: GGGTCC
- binding signal (SPDEF): 1 fold enrichment (6-mer frequency, TF over GST control)

Sequence: GACGAA
- binding signal (ERF): 1.01 fold enrichment (6-mer frequency, TF over GST control)

Sequence: GTATAG
- binding signal (ETV3L): 1 fold enrichment (6-mer frequency, TF over GST control)

Sequence: GAACAG
- binding signal (ERG): 1.02 fold enrichment (6-mer frequency, TF over GST control)
- binding signal (EHF): 1.03 fold enrichment (6-mer frequency, TF over GST control)
- binding signal (SPIB): 1.03 fold enrichment (6-mer frequency, TF over GST control)
- binding signal (ETV7): 1 fold enrichment (6-mer frequency, TF over GST control)
- binding signal (ETV3): 1.05 fold enrichment (6-mer frequency, TF over GST control)

Sequence: AGCGCA
- binding signal (ETV3L): 1.01 fold enrichment (6-mer frequency, TF over GST control)

Sequence: GACCCT
- binding signal (ERF): 1.05 fold enrichment (6-mer frequency, TF over GST control)

Sequence: CCTGTC
- binding signal (ERG): 1.01 fold enrichment (6-mer frequency, TF over GST control)
- binding signal (ETV7): 1.03 fold enrichment (6-mer frequency, TF over GST control)

Sequence: GACAAA
- binding signal (ERF): 1.06 fold enrichment (6-mer frequency, TF over GST control)
- binding signal (ETV7): 1.1 fold enrichment (6-mer frequency, TF over GST control)

Sequence: GCAACG
- binding signal (GABPA): 1.03 fold enrichment (6-mer frequency, TF over GST control)
- binding signal (ERG): 1 fold enrichment (6-mer frequency, TF over GST control)
- binding signal (ERF): 1.01 fold enrichment (6-mer frequency, TF over GST control)

Sequence: TGTAGT
- binding signal (SPDEF): 1.03 fold enrichment (6-mer frequency, TF over GST control)

Sequence: GTGGAC
- binding signal (ERF): 1.03 fold enrichment (6-mer frequency, TF over GST control)

Sequence: CGGTAC
- binding signal (SPIB): 1.06 fold enrichment (6-mer frequency, TF over GST control)
- binding signal (FEV): 1.05 fold enrichment (6-mer frequency, TF over GST control)
- binding signal (ETV1): 1.01 fold enrichment (6-mer frequency, TF over GST control)
- binding signal (SPDEF): 1.07 fold enrichment (6-mer frequency, TF over GST control)
- binding signal (ELF5): 1.02 fold enrichment (6-mer frequency, TF over GST control)

Sequence: GGGCTG
- binding signal (GABPA): 1.03 fold enrichment (6-mer frequency, TF over GST control)
- binding signal (ERF): 1.03 fold enrichment (6-mer frequency, TF over GST control)
- binding signal (ETV3L): 1.03 fold enrichment (6-mer frequency, TF over GST control)
- binding signal (ETV7): 1.05 fold enrichment (6-mer frequency, TF over GST control)

Sequence: GGGTCT
- binding signal (SPDEF): 1.01 fold enrichment (6-mer frequency, TF over GST control)

Sequence: CCGGGC
- binding signal (SPDEF): 1.05 fold enrichment (6-mer frequency, TF over GST control)

Sequence: CGCATC
- binding signal (SPDEF): 1.02 fold enrichment (6-mer frequency, TF over GST control)

Sequence: TCGCCA
- binding signal (GABPA): 1 fold enrichment (6-mer frequency, TF over GST control)
- binding signal (ETV3L): 1.01 fold enrichment (6-mer frequency, TF over GST control)

Sequence: GATGTG
- binding signal (SPDEF): 1.18 fold enrichment (6-mer frequency, TF over GST control)
- binding signal (ETV3): 1.01 fold enrichment (6-mer frequency, TF over GST control)

Sequence: CGGAAT
- binding signal (SPDEF): 1 fold enrichment (6-mer frequency, TF over GST control)
- binding signal (ETV3): 1.02 fold enrichment (6-mer frequency, TF over GST control)
- binding signal (ETV6): 1.01 fold enrichment (6-mer frequency, TF over GST control)

Sequence: GGGAAG
- binding signal (ETV6): 1.04 fold enrichment (6-mer frequency, TF over GST control)

Reference: article PMC7862700, “An all-to-all approach to the identification of sequence-specific readers for epigenetic DNA modifications on cytosine”
